Measurements from PubChem BioAssay AID1159580 (chemical genetic matrix, 2015).
Where “and” joins values, the source holds several entries; their conditions need not be identical. Equal values may be shown once. Hit rate of the full screen: of about 5,500 compounds, about 2,000 (36%) were called active. About 18% were inconclusive and are not listed. No stated cut-off is given here; in the data, active means normalized growth mostly below about 0.91 (no sharp cut-off); inconclusive means no clear call, values can overlap the other calls; inactive means mostly above about 0.92. Some of the results follow.

Assay: chemical genetic growth profiling, strain panel (AID 1159580);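 further: tested at 20 µM; growth read once vehicle control cultures reached saturation at 30 °C; 1 = growth at the plate median or of vehicle wells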
Conditions: growth OD

Measured: normalized growth

CCn1cc(C(=O)O)c(=O)c2cc3c(cc21)OCO3
inactive: S. cerevisiae deletion strains, locus YJR066W, strain TOR1, stronger effect = lower value 0.991 | S. cerevisiae deletion strains, locus YJR075W, strain HOC1, stronger effect = lower value 1.02 and 0.993 | S. cerevisiae deletion strains, locus YKL009W, strain mrt4, stronger effect = lower value 1.01 | S. cerevisiae deletion strains, locus YKL068W, stronger effect = lower value 0.996 | S. cerevisiae deletion strains, locus YKL085W, strain MDH1 (second series), stronger effect = lower value 0.996 | S. cerevisiae deletion strains, locus YKL085W, strain MDH1, stronger effect = lower value 0.996 | S. cerevisiae deletion strains, locus YKL160W, strain elf1, stronger effect = lower value 0.961 | S. cerevisiae deletion strains, locus YKL190W, strain CNB1, stronger effect = lower value 1.01 | S. cerevisiae deletion strains, locus YKR001C, strain vps1, stronger effect = lower value 1.01 | S. cerevisiae deletion strains, locus YKR026C, strain gcn3, stronger effect = lower value 0.987 | S. cerevisiae deletion strains, locus YKR091W, strain srl3, stronger effect = lower value 0.982 | S. cerevisiae deletion strains, locus YLL001W, strain dnm1, stronger effect = lower value 0.96 | S. cerevisiae deletion strains, locus YLL026W, stronger effect = lower value 0.988 | S. cerevisiae deletion strains, locus YLL041C, strain sdh2, stronger effect = lower value 0.98 | S. cerevisiae deletion strains, locus YLR027C, strain aat2, stronger effect = lower value 0.986 | S. cerevisiae deletion strains, locus YLR039C, strain RIC1, stronger effect = lower value 1.03 | S. cerevisiae deletion strains, locus YLR058C, strain SHM2, stronger effect = lower value 1.01 | S. cerevisiae deletion strains, locus YLR102C, strain apc9, stronger effect = lower value 0.994 | S. cerevisiae deletion strains, locus YLR113W, strain HOG1, stronger effect = lower value 1.07 | S. cerevisiae deletion strains, locus YLR221C, strain rsa3, stronger effect = lower value 0.96 | S. cerevisiae deletion strains, locus YLR258W, strain gsy2, stronger effect = lower value 0.983 | S. cerevisiae deletion strains, locus YLR262C, strain YPT6 (second series), stronger effect = lower value 0.909 | S. cerevisiae deletion strains, locus YLR262C, strain YPT6, stronger effect = lower value 1.04 | S. cerevisiae deletion strains, locus YLR268W, strain sec22, stronger effect = lower value 1 | S. cerevisiae deletion strains, locus YLR320W, strain mms22, stronger effect = lower value 0.956 | S. cerevisiae deletion strains, locus YLR330W, strain CHS5, stronger effect = lower value 1.01 | S. cerevisiae deletion strains, locus YLR342W, strain FKS1 (second series), stronger effect = lower value 0.996 | S. cerevisiae deletion strains, locus YLR342W, strain FKS1, stronger effect = lower value 0.977 | S. cerevisiae deletion strains, locus YLR357W, strain rsc2, stronger effect = lower value 0.944 | S. cerevisiae deletion strains, locus YLR370C, strain arc18, stronger effect = lower value 0.964 | S. cerevisiae deletion strains, locus YLR371W, strain rom2, stronger effect = lower value 0.993 | S. cerevisiae deletion strains, locus YLR384C, strain iki3, stronger effect = lower value 0.959 | S. cerevisiae deletion strains, locus YLR418C, strain cdc73, stronger effect = lower value 1.01 | S. cerevisiae deletion strains, locus YML016C, strain PPZ1, stronger effect = lower value 1.01 | S. cerevisiae deletion strains, locus YML032C, strain rad52, stronger effect = lower value 1 | S. cerevisiae deletion strains, locus YML120C, strain ndi1, stronger effect = lower value 0.97 | S. cerevisiae deletion strains, locus YML124C, strain tub3, stronger effect = lower value 0.997 | S. cerevisiae deletion strains, locus YMR058W, strain fet3, stronger effect = lower value 0.982 | S. cerevisiae deletion strains, locus YMR078C, strain ctf18, stronger effect = lower value 1 | S. cerevisiae deletion strains, locus YMR125W, strain sto1, stronger effect = lower value 0.962 | S. cerevisiae deletion strains, locus YMR129W, stronger effect = lower value 0.989 | S. cerevisiae deletion strains, locus YMR205C, strain PFK2, stronger effect = lower value 0.946 | S. cerevisiae deletion strains, locus YMR223W, strain ubp8, stronger effect = lower value 1 | S. cerevisiae deletion strains, locus YMR231W, strain pep5, stronger effect = lower value 0.978 | S. cerevisiae deletion strains, locus YMR263W, strain SAP30, stronger effect = lower value 0.994 | S. cerevisiae deletion strains, locus YMR307W, strain GAS1, stronger effect = lower value 1.04 | S. cerevisiae deletion strains, locus YNL067W, strain RPL9B, stronger effect = lower value 1.02 | S. cerevisiae deletion strains, locus YNL071W, strain lat1, stronger effect = lower value 0.984 | S. cerevisiae deletion strains, locus YNL128W, strain TEP1, stronger effect = lower value 0.983 | S. cerevisiae deletion strains, locus YNL153C, strain GIM3, stronger effect = lower value 0.997 | S. cerevisiae deletion strains, locus YNL175C, strain NOP13, stronger effect = lower value 0.988 | S. cerevisiae deletion strains, locus YNL183C, strain NPR1, stronger effect = lower value 0.973 | S. cerevisiae deletion strains, locus YNL197C, strain WHI3, stronger effect = lower value 0.984 | S. cerevisiae deletion strains, locus YNL209W, strain ssb2, stronger effect = lower value 0.986 | S. cerevisiae deletion strains, locus YNL224C, strain SQS1, stronger effect = lower value 0.972 | S. cerevisiae deletion strains, locus YNL233W, strain BNI4, stronger effect = lower value 1.02 | S. cerevisiae deletion strains, locus YNL248C, strain rpa49, stronger effect = lower value 0.964 | S. cerevisiae deletion strains, locus YNL250W, strain rad50, stronger effect = lower value 1.01 | S. cerevisiae deletion strains, locus YNL271C, strain bni1, stronger effect = lower value 0.993 | S. cerevisiae deletion strains, locus YNL298W, strain CLA4, stronger effect = lower value 0.997 | S. cerevisiae deletion strains, locus YNL307C, strain MCK1, stronger effect = lower value 0.997 | S. cerevisiae deletion strains, locus YNL322C, strain KRE1 (second series), stronger effect = lower value 0.959 | S. cerevisiae deletion strains, locus YNR049C, strain mso1, stronger effect = lower value 0.974 | S. cerevisiae deletion strains, locus YNR052C, strain pop2, stronger effect = lower value 1 | S. cerevisiae deletion strains, locus YOL006C, strain TOP1, stronger effect = lower value 1.04 | S. cerevisiae deletion strains, locus YOL012C, strain htz1 1.19 | S. cerevisiae deletion strains, locus YOL147C, strain pex11, stronger effect = lower value 0.991 | S. cerevisiae deletion strains, locus YOR001W, strain rrp6, stronger effect = lower value 1.01 | S. cerevisiae deletion strains, locus YOR061W, strain CKA2, stronger effect = lower value 1.02 | S. cerevisiae deletion strains, locus YOR069W, strain VPS5, stronger effect = lower value 1.01 | S. cerevisiae deletion strains, locus YOR070C, strain gyp1, stronger effect = lower value 0.975 | S. cerevisiae deletion strains, locus YOR080W, strain dia2, stronger effect = lower value 0.972 | S. cerevisiae deletion strains, locus YOR083W, strain WHI5 (second series), stronger effect = lower value 0.981 | S. cerevisiae deletion strains, locus YOR083W, strain WHI5, stronger effect = lower value 0.969 | S. cerevisiae deletion strains, locus YOR106W, strain vam3, stronger effect = lower value 0.935 | S. cerevisiae deletion strains, locus YOR136W, strain idh2, stronger effect = lower value 0.997 | S. cerevisiae deletion strains, locus YOR144C, strain elg1, stronger effect = lower value 0.991 | S. cerevisiae deletion strains, locus YOR184W, strain ser1, stronger effect = lower value 0.998 | S. cerevisiae deletion strains, locus YOR231W, strain MKK1, stronger effect = lower value 1.1 | S. cerevisiae deletion strains, locus YOR265W, strain rbl2, stronger effect = lower value 0.973 | S. cerevisiae deletion strains, locus YOR270C, strain vph1, stronger effect = lower value 0.957 | S. cerevisiae deletion strains, locus YOR290C, strain snf2, stronger effect = lower value 0.976 | S. cerevisiae deletion strains, locus YOR316C, strain cot1, stronger effect = lower value 0.997 | S. cerevisiae deletion strains, locus YPL051W, strain arl3, stronger effect = lower value 0.995 | S. cerevisiae deletion strains, locus YPL055C, strain LGE1, stronger effect = lower value 0.985 | S. cerevisiae deletion strains, locus YPL078C, strain atp4, stronger effect = lower value 0.971 | S. cerevisiae deletion strains, locus YPL106C, strain sse1, stronger effect = lower value 0.936 | S. cerevisiae deletion strains, locus YPL240C, strain hsp82, stronger effect = lower value 0.992 | S. cerevisiae deletion strains, locus YPL256C, strain CLN2, stronger effect = lower value 1.09 | S. cerevisiae deletion strains, locus YPR119W, strain clb2, stronger effect = lower value 0.988 | S. cerevisiae deletion strains, locus YPR141C, strain kar3, stronger effect = lower value 0.988 | S. cerevisiae deletion strains, locus YPR163C, strain tif3, stronger effect = lower value 0.987 | S. cerevisiae deletion strains, locus YPR167C, strain met16, stronger effect = lower value 0.985 | S. cerevisiae deletion strains, strain wtn01, stronger effect = lower value 1 | S. cerevisiae strains, strain wild type, stronger effect = lower value 1.02
